These results are taken from PubChem BioAssay (NCI).

This is part of a sample that, as a whole, favours compounds with a hit. Of some 83,000 tested, about 20% had one in any assay.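 In brief: 96-well plates, 48 h treatment, single concentration, percent growth endpoint.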 A number with no mark means an inactive call. Activity calls are given as the source filed them. How the source made its calls: active means growth percent below 10; inactive means the rest.

Common to all, as to assay: NCI-60 one-dose screen, 48 h (100 = growth as untreated, 0 = no growth, -100 = all killed)
Common to all, as to conditions: 10 µM unless noted

The subject of assay [1] is NCI-H23 lung.
The test system of assay [2] is NCI-H226 lung.
Assay [3] deals with NCI-H322M lung.
Assay [4] has as its system HOP-62 NSCLC.
For assay [5], the system named is NCI-H460 lung.
The test system of assay [6] is HOP-92 NSCLC.
In assay [7] the test system is NCI-H522 lung.
Assay [8] relates to A549/ATCC NSCLC.
Assay [9] has as its system 786-0 renal.
Assay [10] relates to COLO 205 colon.

For `CC[C@H](C)[C@H](NC(=O)NC(C)(C)C)C(=O)N(C)[C@H](C[C@@H](OC(C)=O)c1nc(C(=O)N[C@@H](Cc2ccccc2)C[C@H](C)C(=O)OC)cs1)C(C)C`, the growth is 24.1% in assay [1]; 16.3% in assay [2]; 44.4% in assay [3]; 12.4% in [4]; 1.65% (active) in [5]; 17.3% in assay [6]. In addition, the growth in assay [7] is 14.4%; in assay [8], 19.1%; in assay [9], -7.51% (active); in assay [10], -53.8% (active).

Regarding `CCC(O)(CN)c1ccccc1` (stereo not given), the growth was 101% in assay [1]; 92.4% in assay [2]; 102% in [3]; 97.3% in assay [4]; 107% in [5]; 93.1% in assay [6]. Further, the growth was 79.2% in [7], 86.6% in [8], 97.8% in [9] and 102% in assay [10].

As to `CC(=O)O[C@H]1CC[C@H]2[C@@H]3CC=C4c5nc(-c6ccccc6)sc5CC[C@]4(C)[C@H]3CC[C@]12C`, the growth in [1] was 71.7%; in [2] it was 95.5%; in assay [3] it was 91.4%; in [4], 72.1%; in [5], 39.4%; in [6] it was 102%. Further, the growth was 43.8% in [7], 57.9% in assay [8], 66.3% in assay [9] and 7.45% (active) in assay [10].

In the case of `O=C(Nc1ccc([As]=[As]c2ccc(NC(=O)c3ccccc3)cc2)cc1)c1ccccc1` (stereo not given), the growth in assay [1] was -71.3% (active); in [2] it was -85.5% (active); in [3], -76.8% (active); in assay [4] it was -96.7% (active); in assay [5], -30.5% (active); in assay [6] it was -93.1% (active). In addition, the growth in assay [7] was -75.9% (active); in assay [8], -63.2% (active); in assay [9], -94.3% (active); in assay [10] it was -83.4% (active).

For `CC12CCC=CC1CCC1C2CCC2(C)C(c3ccc(=O)oc3)CCC12O` (stereo not given), the growth in assay [1] was -64% (active); in assay [2], -92.3% (active); in assay [3], -22.5% (active); in assay [4], -71.9% (active); in [5], -69.3% (active); in [6], -10.7% (active). The growth in assay [7] was -27.9% (active); in [8] it was -52.1% (active); in assay [9] it was -51.1% (active); in assay [10], -50.9% (active).

In the case of `COC(=O)[C@@H](C[C@H](Cc1ccccc1)NC(=O)c1csc([C@@H](C[C@H](C(C)C)N(C)C(=O)[C@@H](NC(=O)[C@H]2CCCCN2C)C(C)C)OC(C)=O)n1)NC(=O)OCc1ccccc1`, the growth is 35.1% [9.5 µM] in assay [1]; -36.8% [9.5 µM] (active) in assay [2]; 43.1% [9.5 µM] in [3]; 12.1% [9.5 µM] in assay [4]; 5.31% [9.5 µM] (active) in [5]; 25.7% [9.5 µM] in assay [6]. Besides, the growth in assay [7] is -45.5% [9.5 µM] (active); in assay [8] it was 14.1% [9.5 µM]; in assay [9] it was 15.8% [9.5 µM]; in assay [10], -65.4% [9.5 µM] (active).

With `CCCCCCCC[n+]1ccc2ccccc2c1`, the growth in assay [1] is 36.5%; in [2] it was 61.4%; in assay [3] it was 99.2%; in assay [4] it was 77.2%; in assay [5], 73.9%; in assay [6], 52%. In addition, the growth was 29.8% in assay [7], 88.7% in assay [8], 75.5% in [9] and 59% in [10].

Regarding `O=C(CCCCCCC(=O)Nc1ccc(N(CCCl)CCCl)cc1)NO`, the growth was 29.2% in assay [1]; 59.4% in [2]; 69.4% in assay [3]; 23.8% in assay [4]; 14.5% in [5]; 17.4% in [6]. Also, the growth in assay [7] is 23.8%; in [8] it was 27.4%; in [9], 22.9%; in assay [10], 29.5%.

Regarding `CCCCCCCCCCCCCC[P+](CCCCCC)(CCCCCC)CCCCCC`, the growth is -39.3% (active) in assay [1]; -1.45% (active) in assay [2]; -11.9% (active) in assay [3]; -2.18% (active) in assay [4]; -59.4% (active) in [5]; -67.1% (active) in [6]. Further, the growth was -71.4% (active) in [7], -35% (active) in [8], -65.8% (active) in assay [9] and -65.4% (active) in [10].

On to `CCCCN1CCCC[C@@H]1C(=O)N[C@H](C(=O)N(C)[C@H](C[C@@H](OC(C)=O)c1nc(C(=O)NC2CCC(C(=O)OC)CC2)cs1)C(C)C)C(C)C` (stereo not given in full), for which the growth in assay [1] was 48.4%; in assay [2], 71.8%; in assay [3], 40.5%; in assay [4], 23%; in assay [5], 9.59% (active); in [6], 37%. Also, the growth is -11.8% (active) in assay [7], 24.2% in assay [8], 36.7% in [9] and 7.59% (active) in assay [10].

For `OCCCCCNC1CCCCC1`, the growth in assay [1] was 97.3%; in assay [2] it was 98.9%; in [3], 99%; in assay [4], 111%; in [5], 109%; in [6], 96.1%. Further, the growth in assay [7] was 67.8%; in assay [8], 107%; in assay [9], 99.5%; in assay [10] it was 112%.

As for `Cc1sc2c(c1C)C(c1ccc(Cl)cc1)=N[C@@H](CC(=O)OC(C)(C)C)c1nnc(C)n1-2`, the growth is 28.5% in [1]; 71.8% in [2]; 37.3% in assay [3]; 36.8% in assay [4]; 39.9% in assay [5]; 21.2% in assay [6]. Also, the growth was 2.71% (active) in [7], 37.9% in [8], 46% in assay [9] and 19.3% in assay [10].

As to `CN(C)C(=O)Oc1ccc(Br)cc1`, the growth in assay [1] is 102%; in assay [2] it was 101%; in assay [3] it was 86.1%; in [4] it was 93%; in assay [5], 104%; in assay [6], 107%. The growth in assay [7] was 95.6%; in [8], 100%; in [9], 98.6%; in [10], 102%.
